# Measurements from PubChem BioAssay (NCATS).
# Records with an inconclusive call do not appear. The list shows a part of the results. A call without a number means that no potency is given here. The source made the active and inactive calls. Unless noted, the call rests on the fitted dose curve; in most records, active means well fitted curve in the direction sought with a large enough effect; inconclusive means small, poorly fitted or top-dose-only effect, or another doubt; inactive means no such curve, though single readings can be large; an effect the other way counts as inactive or inconclusive.
# Columns and labels:
# [1] = qHTS Assay for Identification of Small Molecule Inducers of Hypoxia Response (AID 2120; active means well fitted curve in the direction sought with a large enough effect in the signal ratio, with a control signal flat, not every such curve was filed as active; the % refers to the signal ratio)
# How it was run: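 Cell-based qHTS for reporter induction: hypoxia response element controlled beta-lactamase in ME-180 cells. Compounds incubated 17 h at 37 degrees C; activity from blue/green (460/530 nm) ratio, inducers ranked by AC50.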
# [2] = biological target: Endonuclease 4 (Escherichia coli (strain K12)) (UniProt P0A6C1); test: Counterscreen for APE1 Inhibitors: qHTS Assay for Inhibitors of Endonuclease IV (AID 2565)
# How it was run: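 Incision of a double-stranded 50 nM TAMRA/BHQ-2 abasic substrate was followed kinetically (525/598 nm, reads every 60 s) after 15 min enzyme–compound preincubation with 2 nM EndoIV in pH 7.5 Tris buffer with MgCl2, DTT and Tween-20; concentration-response format.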
# [3] = biological target: DNA repair nuclease/redox regulator APEX1 (Homo sapiens) (UniProt P27695); test: Confirmation qHTS Assay for Inhibitors of the Human Apurinic/apyrimidinic Endonuclease 1 (APE1) (AID 2572); conditions: purified APE1, fluorogenic abasic-site DNA cleavage; further: potency means the concentration at half of the fitted maximal effect; nearly all actives have a fitted effect of over 30% in size
# Source text: (§1) The apurinic/apyrimidinic endonuclease APE1 is the primary mammalian enzyme responsible for the removal of abasic (or AP) sites in DNA and functions centrally in the base excision DNA repair (BER) pathway. […] Thus, targeting APE1 could improve the efficacy of current treatment paradigms by promoting selective sensitization or protection of diseased and normal cells, respectively.
# Inhibition of APE1 activity was screened by utilizing double-stranded short substrate containing tetrahydrofuran (THF) abasic site labeled with rhodamine-type fluorophore (TAMRA) at the 5'-end and with non-fluorescent Black Hole Quencher-2 (BHQ-2) at the opposing 3'-end. An increase in the fluorescence intensity due to incision of the abasic site by APE1 was used to measure the enzyme activity.
# Assay Provider: David M. Wilson, III, National Institute on Aging, NIH
# Screening Center PI: Austin, C.P.
# Screening Center: NIH Chemical Genomics Center [NCGC]
# 1. […]
# (§2) Three uL of enzyme were dispensed to 1536-well Greiner black solid bottom plates. […] The plates were immediately transferred into ViewLux High-throughput CCD imager (Perkin-Elmer) in order to measure the reaction progress in kinetic mode (three reads every 60 seconds) using 525 nm excitation and 598 nm emission fluorescence protocol. The fluorescence intensity difference between the third and the first time points was used to compute reaction progress.
# [4] = biological target: DNA repair nuclease/redox regulator APEX1 (Homo sapiens) (UniProt P27695); test: qHTS FP-Based Assay for Inhibitors of the Human Apurinic/apyrimidinic Endonuclease 1 (APE1) (AID 2573)
# Source text: as §1
# In order to gain insight into the mode of action of confirmed APE1 inhibitors, we implemented a miniaturized fluorescence polarization assay designed to report on compounds which competitively displace ds-DNA substrate. The fluorescence polarization assay has been implemented in 384- and 1536-well format for binding of TAMRA-labeled double-stranded DNA probe not containing a quencher. The binding of protein to DNA is inhibited by ATA, a general inhibitor of APE1 activity.
# See also related primary fluorogenic assay (AID 2517). […]
# as §2
# [5] = biological target: Ferritin light chain (Equus caballus) (UniProt P02791); test: qHTS Validation Assay for Identification of Novel General Anesthetics (AID 2323)
# How it was run: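 Fluorescence at 535 nm (excitation 380 nm) reported loss of 1-AMA binding to horse-spleen apoferritin (10 uM) in PBS with 50% saturated 1-aminoanthracene, after 10 min room-temperature incubation with compound; values from Hill fits of normalized response.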
# [6] = biological target: ATP-dependent DNA helicase Q1 (Homo sapiens) (UniProt P46063); test: qHTS Validation Assay for Inhibitors of RecQ-Like Dna Helicase 1 (RECQ1) (AID 2353)
# How it was run: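 RECQ1T1 50 nM; forked duplex (20 bp + 30-nt ss tails) 200 nM, ATP 2 mM final; pH 8.0, 2 mM MgCl2, 2.5 ug/ml poly(dI-dC); 15 min compound preincubation; discontinuous kinetic read over 2 h at RT.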
# [7] = biological target: RecQ-like DNA helicase BLM (Homo sapiens) (UniProt P54132); test: qHTS Validation Assay for Inhibitors of Bloom's syndrome helicase (BLM) (AID 2364)
# Source text: Survival of cells and the faithful propagation of the genome depend on elaborate mechanisms of detecting and repairing DNA damage. Treatment of advanced cancer relies on radiation therapy or chemotherapy, which kill cancer cells by causing extensive DNA damage. It is often found, that cancer cells develop resistance to therapy through enhanced activity of DNA repair functions; this has led to an increased interest in developing drugs that interfere with DNA repair, which could sensitize cancer cells to conventional therapy.
# This validation qHTS assay pertains to human BLM, which is important in resolving abnormal DNA structures formed during replication or homologous recombination. Shutting down the expression of BLM leads to chromosomal instability and higher radiation sensitivity in cultured cells.
# The validation assay was a fluorescence quenching based kinetic qHTS for BLM Helicase DNA unwinding. The activity was measured as ATP-dependent separation of a 20-bp DNA duplex extended by 30-nt single-stranded tails (forked duplex). The forked DNA substrate was tagged with rhodamine fluorophore (carboxytetramethyl rhodamine, TAMRA) and BHQ-2 (Black Hole Quencher 2) dark quencher. Strand separation results in an increase in the fluorescence of TAMRA (excitation 525 nm, emission 598 nm). […]
# [8] = Cytometric Cell-Based qHTS for Inhibitors of the mTORC1 Signaling Pathway in MEF (Tsc2-/-, p53-/-) Cells (AID 2660);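 further: Tsc2 and p53 null MEFs carrying empty vector with compound for 24 h; percent of cells above a phospho-rpS6 to PI ratio cutoff in each well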
# How it was run: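 Percent of cells positive for normalized phospho-S6 staining is reported, with the cutoff set from rapamycin (7.5 nM) versus DMSO wells. Tsc2-/-, p53-/- MEFs received compound for 24 hrs.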
# [9] = High Content Imaging Cell-Based qHTS for Inhibitors of the mTORC1 Signaling Pathway in MEF (Tsc2-/-, p53-/-) Cells (AID 2666); conditions: at 38.3 µM (top of the series);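 further: percent of cells scored positive for phospho-rpS6 Ser235/236 immunostaining by imaging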
# How it was run: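 Tsc2-/-, p53-/- MEFs (empty-vector stable) grown in DMEM + 10% FBS were exposed to compounds for 24 hrs at 37 degree Celsius, fixed, and stained with Alexa-488 anti-phospho-rpS6 Ser235/236 plus Hoechst. Imaging gave the percentage of positive cells per well.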
# [10] = High Content Imaging Cell-Based qHTS for Inhibitors of the mTORC1 Signaling Pathway in MEF Cells (AID 2667);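 further: Tsc2-/- p53-/- MEFs stably re-expressing wild-type Tsc2 exposed 24 h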
# How it was run: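 Tsc2-/-, p53-/- MEFs stably re-expressing WT Tsc2, grown in DMEM + 10% FBS, were treated with compounds for 24 hrs at 37 degree Celsius, fixed, and stained with Alexa-488 phospho-rpS6 Ser235/236 antibody plus Hoechst; results given as % positive cells.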
# Chain of ATP-dependent DNA helicase Q1 (Homo sapiens) (P46063 whole entry, looked up): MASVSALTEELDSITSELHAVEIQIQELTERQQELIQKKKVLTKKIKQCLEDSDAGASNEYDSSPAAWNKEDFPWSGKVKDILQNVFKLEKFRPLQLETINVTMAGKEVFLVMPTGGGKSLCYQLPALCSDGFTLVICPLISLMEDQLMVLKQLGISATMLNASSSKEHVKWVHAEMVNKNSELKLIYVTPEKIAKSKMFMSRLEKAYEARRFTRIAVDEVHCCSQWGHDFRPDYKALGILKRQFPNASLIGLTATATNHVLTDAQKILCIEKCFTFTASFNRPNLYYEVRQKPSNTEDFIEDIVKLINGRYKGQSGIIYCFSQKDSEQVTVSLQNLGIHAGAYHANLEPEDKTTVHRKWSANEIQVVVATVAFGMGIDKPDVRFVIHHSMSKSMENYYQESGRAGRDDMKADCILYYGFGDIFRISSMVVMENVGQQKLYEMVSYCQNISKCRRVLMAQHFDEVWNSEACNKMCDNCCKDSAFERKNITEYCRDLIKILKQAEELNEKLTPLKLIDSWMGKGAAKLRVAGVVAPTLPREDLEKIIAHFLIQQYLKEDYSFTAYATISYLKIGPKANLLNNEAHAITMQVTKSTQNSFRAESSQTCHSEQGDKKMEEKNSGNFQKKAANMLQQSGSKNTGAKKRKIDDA
# Chain of DNA repair nuclease/redox regulator APEX1 (Homo sapiens) (P27695 whole entry, looked up): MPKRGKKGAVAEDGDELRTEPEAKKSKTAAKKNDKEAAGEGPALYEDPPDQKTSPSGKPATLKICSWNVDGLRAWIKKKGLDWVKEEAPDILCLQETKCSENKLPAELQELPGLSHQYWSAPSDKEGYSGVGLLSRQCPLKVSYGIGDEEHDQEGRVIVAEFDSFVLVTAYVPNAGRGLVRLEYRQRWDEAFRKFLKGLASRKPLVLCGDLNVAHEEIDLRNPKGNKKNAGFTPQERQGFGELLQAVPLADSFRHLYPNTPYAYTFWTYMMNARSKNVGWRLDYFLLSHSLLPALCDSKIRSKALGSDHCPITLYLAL
# Chain of RecQ-like DNA helicase BLM (Homo sapiens) (P54132 whole entry, looked up): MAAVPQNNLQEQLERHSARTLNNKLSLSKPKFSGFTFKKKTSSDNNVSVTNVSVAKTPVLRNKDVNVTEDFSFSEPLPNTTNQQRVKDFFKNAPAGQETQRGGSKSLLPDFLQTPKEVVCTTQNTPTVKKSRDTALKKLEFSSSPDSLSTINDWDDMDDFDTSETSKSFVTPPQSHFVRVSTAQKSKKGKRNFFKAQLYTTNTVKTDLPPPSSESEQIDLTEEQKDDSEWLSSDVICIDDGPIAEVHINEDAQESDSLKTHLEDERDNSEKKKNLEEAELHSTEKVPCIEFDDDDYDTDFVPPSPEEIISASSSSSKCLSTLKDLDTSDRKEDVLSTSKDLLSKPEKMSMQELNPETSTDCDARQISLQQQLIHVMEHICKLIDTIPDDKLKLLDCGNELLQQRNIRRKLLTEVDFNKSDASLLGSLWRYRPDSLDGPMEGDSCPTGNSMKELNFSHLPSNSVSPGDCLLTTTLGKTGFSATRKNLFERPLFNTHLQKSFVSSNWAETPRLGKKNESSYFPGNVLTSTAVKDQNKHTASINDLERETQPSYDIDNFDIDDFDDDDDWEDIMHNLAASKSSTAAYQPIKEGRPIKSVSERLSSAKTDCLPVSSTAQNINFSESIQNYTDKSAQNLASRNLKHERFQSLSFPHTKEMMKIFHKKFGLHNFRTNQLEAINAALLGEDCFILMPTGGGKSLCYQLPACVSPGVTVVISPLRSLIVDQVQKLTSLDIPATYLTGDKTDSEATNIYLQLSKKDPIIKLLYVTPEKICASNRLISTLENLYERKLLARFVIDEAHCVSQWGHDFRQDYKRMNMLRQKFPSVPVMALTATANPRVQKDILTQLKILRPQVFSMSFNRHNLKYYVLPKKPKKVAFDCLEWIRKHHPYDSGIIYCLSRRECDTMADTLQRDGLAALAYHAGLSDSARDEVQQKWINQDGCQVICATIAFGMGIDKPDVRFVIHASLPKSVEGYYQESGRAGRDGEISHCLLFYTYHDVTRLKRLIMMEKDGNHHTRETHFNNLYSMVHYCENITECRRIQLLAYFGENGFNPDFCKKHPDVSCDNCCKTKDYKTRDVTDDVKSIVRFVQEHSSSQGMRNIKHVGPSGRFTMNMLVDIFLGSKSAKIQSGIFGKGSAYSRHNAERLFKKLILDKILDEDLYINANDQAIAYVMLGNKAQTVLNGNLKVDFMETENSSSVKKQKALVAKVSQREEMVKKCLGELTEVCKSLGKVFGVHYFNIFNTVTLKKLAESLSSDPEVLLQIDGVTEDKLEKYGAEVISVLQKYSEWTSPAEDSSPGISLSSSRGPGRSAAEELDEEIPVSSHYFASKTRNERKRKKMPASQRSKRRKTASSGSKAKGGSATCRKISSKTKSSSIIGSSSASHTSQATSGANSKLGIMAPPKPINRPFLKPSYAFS
# Chain of Ferritin light chain (Equus caballus) (P02791 2-175 limits assumed): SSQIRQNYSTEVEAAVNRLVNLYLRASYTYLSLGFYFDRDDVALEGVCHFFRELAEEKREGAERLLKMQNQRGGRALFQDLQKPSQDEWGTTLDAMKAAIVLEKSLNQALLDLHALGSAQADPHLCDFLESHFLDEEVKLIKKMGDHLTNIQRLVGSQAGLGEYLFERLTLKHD
structure (smiles),measurement,setting,value
CCOC(C)=O,outcome,[1],inactive
CCCCCCCC(=O)O,outcome,[1],inactive
CCCCCCCC/C=C\CCCCCCCC(=O)O,outcome,[1],inactive
CC(O)CO (centres undefined),outcome,[1],inactive
Oc1cc(O)c2c(c1)OC(c1ccc(O)c(O)c1)C(O)C2 (centres undefined),outcome,[2],inactive
same,Potency,[3],2.51 µM (active)
same,outcome,[4],inactive
CC(C)=O,outcome,[1],inactive
O=S(=O)(O)O,outcome,[1],inactive
CN1Cc2c(N)cccc2C(c2ccccc2)C1 (centres undefined),outcome,[5],inactive
same,outcome,[6],inactive
same,outcome,[7],inactive
same,outcome,[8],inactive
same,outcome,[9],inactive
same,outcome,[10],inactive
IC(I)I,outcome,[1],inactive
Cc1ccccc1,outcome,[1],inactive
Nc1ccn([C@H]2CS[C@@H](CO)O2)c(=O)n1,outcome,[1],inactive
CC[N+](C)(C)Cc1ccccc1Br,outcome,[5],inactive
same,outcome,[6],inactive
same,outcome,[7],inactive
CC1=C(/C=C/C(C)=C/C=C/C(C)=C/CO)C(C)(C)CCC1,outcome,[1],inactive
CCCCC/C=C\C/C=C\CCCCCCCC(=O)O,outcome,[1],inactive
CC1=C2[C@@H]([C@H](C)CC[C@H]2/C=C(\C)C(=O)O)[C@H](O)C1,outcome,[1],inactive
